Data as given in PubChem BioAssay AID485344 (National Center for Advancing Translational Sciences (NCATS), 2010).
In all, about 340,000 compounds went through this assay and about 6,900 (2%) were called active. Shown is part of a subset that was picked to be rich in actives. Unmarked numbers belong to inactive results. Rule as the data show it: active = inhibition above about 30%; inactive = below that, where a call was filed.

The compounds below were run against D(2) dopamine receptor (Homo sapiens) (UniProt P14416) (assay: HTS Assay for Allosteric Antagonists of the Human D2 Dopamine Receptor: Primary Screen for Antagonists). Settings: HEK293 TREx D2 cells, calcium flux, dopamine EC80; at 10 µM; stronger effect = higher value.
In short: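 Tetracycline-induced HEK293 T-REx cells expressing D2 force-coupled to calcium signalling were dye-loaded, exposed to compound for 180 s, then challenged with an EC80 of dopamine; calcium flux was followed kinetically for a further 180 s.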
Also: 0% is about no effect.

Sequence of D(2) dopamine receptor (Homo sapiens) (P14416 whole entry, looked up): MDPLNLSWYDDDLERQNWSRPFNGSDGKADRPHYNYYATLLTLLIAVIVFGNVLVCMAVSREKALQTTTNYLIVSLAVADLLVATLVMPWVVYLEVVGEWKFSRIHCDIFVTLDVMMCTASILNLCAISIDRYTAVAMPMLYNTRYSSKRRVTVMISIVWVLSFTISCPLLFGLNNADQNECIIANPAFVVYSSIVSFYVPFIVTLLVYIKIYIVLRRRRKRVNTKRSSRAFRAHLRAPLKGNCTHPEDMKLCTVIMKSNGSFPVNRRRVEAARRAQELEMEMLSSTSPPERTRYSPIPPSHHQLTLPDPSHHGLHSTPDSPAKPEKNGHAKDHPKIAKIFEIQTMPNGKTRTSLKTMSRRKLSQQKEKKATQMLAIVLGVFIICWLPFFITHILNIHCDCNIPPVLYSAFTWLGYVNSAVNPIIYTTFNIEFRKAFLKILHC

Row | SMILES | inhibition
1 | COc1ccc(-c2nc(N)ncc2-c2ccc(Cl)cc2)c(O)c1 | -27.1%
2 | Cc1ccc2c(CN3CCN(S(=O)(=O)c4ccccc4C(F)(F)F)CC3)cc(=O)oc2c1 | -23.9%
3 | CCC(C)(C)NC(=O)/C=C/c1cc(OC)c(OC)c(S(=O)(=O)N2CCc3ccccc32)c1 | 40.9% (active)
4 | CC1CCCN(C(=O)c2cc(-c3ccco3)nc3ccccc23)C1 (centres undefined) | -3.9%
5 | CCCCC(=O)NNC(=S)NC(=O)C(c1ccccc1)c1ccccc1 | 40.2% (active)
6 | COc1ccc(C(=O)OCC(=O)NCCCc2ccccc2)cc1OC | 7.85%
7 | CCCCN(CC(=O)Nc1cccc(S(=O)(=O)N2CCCC2)c1)Cc1nc2ccccc2c(=O)[nH]1 | -6.94%
8 | Cc1cc(C(=O)CCC(=O)NNC(=O)c2ccccc2O)c(C)s1 | 19.4%
9 | Cc1nc2ccccc2n1CC(O)c1ccccc1 (centres undefined) | 2.64%
10 | CN(C)CCNC(=O)Cc1ccc([N+](=O)[O-])cc1 | -7.39%
11 | O=C(CCC(=O)c1cccs1)NCc1ccccc1 | 34.9% (active)
12 | CN(C)C(=O)c1nc2ccc(Cl)cn2c1CN1CCN(c2ncccn2)CC1 | -10.8%
13 | O=C(NCCS(=O)(=O)N1CCN(c2ccccc2)CC1)c1ccco1 | 9.95%
14 | CCS(=O)(=O)Nc1cccc(-c2cc(-c3ccccc3)c3cc(C)ccc3n2)c1 | 30.3% (active)
15 | OC(COc1cccc2ccccc12)CN1CCN(c2ccccn2)CC1 (centres undefined) | 75.1% (active)
16 | Cc1ccc(N2C(=O)C3C4C=CC(CC4)C3C2=O)cc1Cl (centres undefined) | -11.1%
17 | CC(C)COc1ccc(C(=O)OCC(=O)NCCC2=CCCCC2)cc1 | 5.26%
18 | CCc1nnc(NC(=O)CSc2nnc(Cc3ccccc3)n2-c2ccc(OC)cc2)s1 | 0.9%
19 | O=C1c2oc3ccccc3c(=O)c2C(c2cccc(O)c2)N1c1ccccn1 (centres undefined) | 30.8% (active)
20 | COc1ccccc1OCC(O)CN1CCOCC1 (centres undefined) | 3.41%
21 | Cc1nc(N)nc(SCc2ccc([N+](=O)[O-])cc2)c1N | 12.4%
22 | O=C1c2oc3ccc(Br)cc3c(=O)c2C(c2cccc(F)c2)N1CCO (centres undefined) | 24.1%

Row | SMILES | inhibition
23 | CCN(Cc1ccccc1)C(=O)Cc1ccc(OC)c(S(=O)(=O)N2CCOCC2)c1 | -8.71%
24 | Cc1ccc(C)c(CN2CCC(CNC(=O)Nc3ccc(C)c(F)c3)CC2)c1 | -38%
25 | CC(C)C[C@H](NC(=O)Nc1cccc(C(F)(F)F)c1)C(=O)O | 7.87%
26 | Cc1ccc2cc(CCNC(=O)c3c(-c4ccccc4Cl)noc3C)c(=O)[nH]c2c1 | 34% (active)
27 | COc1cccc2[nH]c(C(=O)NCCc3ccccc3)cc12 | -14.1%
28 | O=C(COC(=O)CCCN1C(=O)c2cccc3cccc(c23)C1=O)NC1CCS(=O)(=O)C1 (centres undefined) | 1.37%
29 | CCn1c(SCC(=O)NNC(=O)c2ccc(OC)cc2)nnc1C(C)C | -19.3%
30 | COC(=O)c1ccc(COC(=O)CNC(=O)c2cccc(OC)c2)o1 | -4.34%
31 | Nc1c(NCCc2ccccc2)c2ccccc2oc1=O | -22.5%
32 | OCCNCCCCOc1ccccc1F | 4.36%
33 | COc1ccccc1C(=O)NC(CCSC)C(=O)N1CCN(C(C)=O)CC1 (centres undefined) | 17.9%
34 | Cc1n[nH]c(=O)c2c(NC(=O)COC(=O)c3ncc(Cl)c(Cl)c3Cl)oc(C)c12 | -6.33%
35 | CCCCc1ccc(NS(=O)(=O)c2cccc(C(=O)N3CCCN(C)CC3)c2)cc1 | 16.6%
36 | CC1(C)OC(=O)N2CCc3ccccc3C21C (centres undefined) | 40.5% (active)
37 | CC(=O)c1cccc(NC(=O)CN2C(=O)c3cccnc3Oc3ccc(Cl)cc32)c1 | 8.77%
38 | O=C(COC(=O)c1ccc(O)cc1O)NNC(=O)c1cccs1 | 13.6%
39 | O=C(NCCCN1CCN(c2ccc(F)cc2)CC1)Nc1ccc([N+](=O)[O-])cc1 | 45.2% (active)
40 | Cc1c(CC(=O)N2CCN(C(=O)C3COc4ccccc4O3)CC2)c(=O)oc2c(O)c(O)ccc12 (centres undefined) | 60% (active)
41 | CCN(CC(=O)N1CCCC1)S(=O)(=O)c1ccc(F)cc1 | 21.3%
42 | CCCCn1c(O)c(N=NC(=O)Cn2c(C(F)(F)F)nc3ccccc32)c2ccccc21 | 16.8%
43 | CCCn1nc(C(=O)NNC(=O)CCOc2ccccc2OCC)c2ccccc2c1=O | 17.8%
44 | O=C(Nc1ccc(F)cc1)N1CCN(c2ccc(F)cc2)CC1 | -1.72%
